In PubChem BioAssay AID1159577 (Broad Institute, 2015):
About 240 (18%) of roughly 1,300 compounds were called active. Not shown: some 8% with an inconclusive outcome. Only a sample is shown. Potency and affinity values are given separately. Values without a mark were called inactive. The rule behind the calls is not given here.

Test: toxicity to human hepatoma HepG2 cells – cell-based, cherry-picked samples, cytotoxicity control, dose response (AID 1159577);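 note: 0% = neutral control wells and -100% = positive control wells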
Conditions: HepG2 cytotoxicity counterscreen, plate reader; series mostly up to 19.5 µM; activity change, negative = cytotoxicity: at the top concentration

SMILES	activity change, negative = cytotoxicity
O=C(Nc1ccc(F)cc1)N1C[C@H]2[C@@H](c3ccccc31)[C@@H](CO)N2Cc1cocn1	-1.49%
COc1ccc(NC(=O)N2CC3(C2)CN(C(=O)C2CCC2)[C@H](CO)c2c3c3ccc(OC)cc3n2C)cc1	17.1%
C/C=C/c1ccccc1[C@H]1[C@@H](C#N)N(C(=O)NC2CCCC2)[C@H]1CO	-37.1%
COc1ccc(-c2ccc3c(c2)[C@H]2[C@H](CCN2C(=O)NC2CCCC2)[C@H](CO)N3C)cc1	-7.82% [at 21 µM]
COc1ccc(-c2ccc3c(c2)[C@H]2[C@H](CCN2C(=O)C2CCCC2)[C@H](CO)N3C)cc1	-6.49%
O=C(c1ccc(F)cc1)N1CC(=O)N2[C@H](C1)[C@@H](c1ccc(-c3cccnc3)cc1)[C@@H]2CO	7.07%
CCCNC(=O)Nc1ccc2c(c1)C(=O)N(C)C[C@H](OC)[C@@H](C)CN(C(=O)C1CCOCC1)[C@H](C)CO2	-8.62%
CO[C@@H]1CN(C)C(=O)c2ccc(NC(=O)Nc3ccccc3F)cc2OC[C@@H](C)N(Cc2ccccc2F)C[C@H]1C	-9.23% [at 21 µM]
Cc1ccccc1S(=O)(=O)N1CC(=O)N2[C@H](CO)[C@H](c3ccc(C#CCC4CCCC4)cc3)[C@H]2C1	2.71%
O=C1CN(S(=O)(=O)c2ccccc2)C[C@@H]2[C@H](c3ccc(C#CCc4ccccc4)cc3)[C@@H](CO)N12	2.88%
O=C1CN(S(=O)(=O)c2ccccc2)C[C@H]2[C@H](c3ccc(C#CCc4ccccc4)cc3)[C@@H](CO)N12	-9.33%
Cc1ccccc1S(=O)(=O)N1CC(=O)N2[C@H](CO)[C@H](c3ccc(C#CC4CC4)cc3)[C@@H]2C1	28.6%
C[C@@H]1CN([C@@H](C)CO)C(=O)c2cccc(NC(=O)c3nc4ccccc4s3)c2O[C@H]1CN(C)C(=O)Nc1ccc2c(c1)OCO2	1.55%
CCNC(=O)c1cc2c(c(-c3cccc(-c4cc5ccccc5o4)c3)n1)[C@@H](CCO)N(C(=O)NC(C)C)C2	-12.2%
CC(C)(C)[S@](=O)N1Cc2cc(C(=O)NCCN3CCCCC3)nc(-c3cccc(-c4ccc(C#N)cc4)c3)c2[C@@H]1CCO	-3.55% [at 21 µM]
COc1ccccc1S(=O)(=O)N(C)C[C@@H]1Oc2cc(/C=C/c3ccccc3)ccc2S(=O)(=O)N([C@H](C)CO)C[C@H]1C	-16.5%
O=C(c1ccccc1F)N1CC(=O)N2[C@H](CO)[C@H](c3ccc(-c4cccnc4)cc3)[C@H]2C1	-9.99%
C[C@@H]1CN([C@@H](C)CO)C(=O)c2cccc(NC(=O)c3nc4ccccc4s3)c2O[C@H]1CN(C)C(=O)Nc1ccc(C(F)(F)F)cc1	28%
CCCNC(=O)N1[C@H](C#N)[C@H](c2ccc(-c3cccnc3)cc2)[C@H]1CO	15.7%
